Screen size: about 330,000 compounds; about 3,800 (1.2%) were called active. Cut-off read from the data, not from the text of the source: active = inhibition above about 15%; inconclusive = no clear call, values can overlap the other calls; inactive = below that. For the sample, actives were picked, then their nearest neighbours and some compounds at random.

For the test, the target named is NAD-dependent protein deacylase sirtuin-5, mitochondrial (Homo sapiens) (UniProt Q9NXA8). Kind of test: SIRT5 desuccinylase inhibitors, primary screen, biochemical, fluorescence imaging, single point, set 5 (AID 652115). The conditions noted are these: Purified SirT5, succinyl-peptide AMC, trypsin-coupled fluorescence; at 15 µM; hits give high values.
NAD-dependent protein deacylase sirtuin-5, mitochondrial (Homo sapiens), sequence (Q9NXA8 whole entry, looked up): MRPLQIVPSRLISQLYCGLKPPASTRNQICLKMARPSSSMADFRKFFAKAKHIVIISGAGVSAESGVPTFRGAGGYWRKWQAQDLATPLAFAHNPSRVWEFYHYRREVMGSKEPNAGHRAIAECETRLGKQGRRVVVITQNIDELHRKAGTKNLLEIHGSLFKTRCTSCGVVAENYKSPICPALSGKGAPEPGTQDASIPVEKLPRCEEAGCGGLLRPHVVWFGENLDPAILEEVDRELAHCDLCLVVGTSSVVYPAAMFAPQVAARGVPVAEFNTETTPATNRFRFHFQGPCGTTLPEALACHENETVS
For the compound `C[C@H](CO)N1C[C@H](C)[C@@H](CN(C)C)Oc2ncc(-c3cccc(F)c3)cc2C1=O`, the inhibition is -1.97% (inactive).

Turning to `CN(Cc1ccccc1F)C[C@H]1[C@@H](c2ccccc2)[C@@H](CO)N1S(C)(=O)=O`, the inhibition was 0.402% (inactive).

With `O=C(OCC(=O)N1CCOCC1)c1ccc2ccccc2c1`, the inhibition was -8.77% (inactive).

Take `C[C@H](CO)N1C[C@H](C)[C@H](CN(C)C(=O)CCC(F)(F)F)OCCCC[C@H](C)Oc2ccc(NS(=O)(=O)c3ccc(F)cc3)cc2C1=O`: the inhibition was 6.37% (inactive).

Consider `CCNC(=O)C[C@@H]1CC[C@@H]2[C@H](COc3ccc(NC(=O)Nc4cccc(C)c4)cc3C(=O)N2C)O1`, for which the inhibition is -1.08% (inactive).

For the compound `Cc1ccc(-c2cnc3c(c2)C(=O)N([C@@H](C)CO)C[C@H](C)[C@H](CN(C)C(=O)c2cccnc2)O3)cc1`, the inhibition is 1.09% (inactive).

For `CN(C)CC(=O)Nc1ccc2c(c1)[C@H]1C[C@H](CC(=O)NCc3ccc4c(c3)OCO4)O[C@@H](CO)[C@H]1O2`, the inhibition is 0.927% (inactive).

For the compound `COCC(=O)N(C)C[C@H]1Oc2cc(C#CC(C)C)ccc2S(=O)(=O)N([C@H](C)CO)C[C@@H]1C`, the inhibition is 3.27% (inactive).

As to `O=C(C[C@H]1CC[C@@H]2[C@H](COC[C@H](O)CN2S(=O)(=O)c2ccc(Cl)cc2)O1)N[C@@H]1CCN(Cc2ccccc2)C1`, the inhibition was 0.669% (inactive).

With `O=C(C[C@H]1CC[C@H]2[C@@H](COC[C@@H](O)CN2Cc2nccs2)O1)NCc1ccccc1Cl`, the inhibition is 16.4% (active).

With `COc1ccccc1S(=O)(=O)N(C)C[C@H]1Oc2cc(C#CCC3CCCC3)ccc2S(=O)(=O)N([C@@H](C)CO)C[C@H]1C`, the inhibition is 16.1% (active).

Take `COc1ccc(-c2ocnc2C(=O)Nc2ccc3c(c2)CCC3)cc1`: the inhibition is 22.1% (active).

`CC(C)Oc1ccc(C(=O)NCC(=O)Nc2ccc3c(c2)CCC3)cc1`: the inhibition was -4.19% (inactive).

As for `C[C@H]1CN([C@@H](C)CO)C(=O)Cc2cc(NC(=O)Cn3cnnn3)ccc2O[C@H]1CN(C)Cc1ccc(C(=O)O)cc1`, the inhibition is 18% (active).

For `COc1ccc2c3c(n(C)c2c1)[C@H](CO)N(C(C)=O)CC31CN(C(=O)c2cnccn2)C1`, the inhibition is -3.27% (inactive).

Regarding `C[C@H]1CN([C@@H](C)CO)C(=O)c2cccc(NC(=O)Nc3ccc(C(F)(F)F)cc3)c2O[C@H]1CN(C)C(=O)NC1CCCCC1`, the inhibition was 2.24% (inactive).

Consider `Cn1cnnc1SCC(=O)NNC(=O)COc1ccc(Br)cc1`, for which the inhibition is -1.96% (inactive).

With `COc1ccc(S(=O)(=O)N(C)C[C@H]2OCCCC[C@@H](C)Oc3ccc(NS(=O)(=O)c4ccc(C)cc4)cc3C(=O)N([C@@H](C)CO)C[C@@H]2C)cc1`, the inhibition was 21.4% (active).

`Cc1nc(N2[C@H](CO)[C@H](c3ccccc3)[C@H]2CNCC2CCCCC2)sc1C`: the inhibition was 5.49% (inactive).

As to `COc1ccc(C[C@@H]2CCc3cnnn3COC[C@H](c3ccccc3)NC2=O)cc1`, the inhibition is 2.11% (inactive).

Consider `O=C(C[C@H]1CC[C@H]2[C@@H](COC[C@@H](O)CN2C(=O)Nc2ccc(C(F)(F)F)cc2)O1)NC1Cc2ccccc2C1`, for which the inhibition is -1.39% (inactive).

With `C[C@H]1CN([C@@H](C)CO)C(=O)c2cc(NC(=O)Cc3cn(C)c4ccccc34)ccc2O[C@H]1CN(C)Cc1ccc(Cl)c(Cl)c1`, the inhibition is 7.81% (inactive).

For the compound `CC(C)c1ccc(C=NNc2ccc([N+](=O)[O-])cn2)cc1`, the inhibition is 1.24% (inactive).

As to `COc1ccc(CNC(=O)COC(=O)c2ccc(C)c(S(=O)(=O)N3CCOCC3)c2)cc1OC`, the inhibition was -1.07% (inactive).

The values are drawn from PubChem BioAssay AID652115 (Broad Institute, 2013).
